Experimental data reported in PubChem BioAssay AID743398 (Broad Institute, 2014).
About 3,600 (1.2%) of roughly 300,000 compounds were called active. Shown is part of a subset that was picked to be rich in actives. Unmarked numbers belong to inactive results. No stated cut-off is given here; in the data, active means activation above about 30% (passing the limit was not always enough); inconclusive means no clear call, values can overlap the other calls.

Assay: Wnt/beta-catenin pathway activators, primary screen, cell-based, plate reader, single point (AID 743398);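 further: 0% = neutral control wells and 100% = positive control wells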
Conditions: Wnt/beta-catenin reporter cell assay, activator, at 9.35 µM, active compounds read high
For `O=C1Oc2ccccc2C(=O)/C1=C/c1ccccc1O`, the activation was -4.19%.
Compound `CCC(C)(C)NC(=O)C(c1cccn1C)N(Cc1ccc(C)cc1)C(=O)Cn1nnc2ccccc21` (stereo not drawn) has an activation of 0.194%.
`CCNC(=O)C1(C)CCCN(Cc2noc(-c3ccccc3OC)n2)C1` (stereo not drawn) showed an activation of -3.24%.
With `COc1ccccc1N=Cc1c(O)c2ccccc2oc1=O` the activation was 59% (active).
Compound `Cc1cccc2c1N(CC(=O)OC(C)C)C(=O)C2=O` has an activation of -1.39%.
With `C=CC1=CCN(S(=O)(=O)C(C)(C)C)[C@@H]1CCO` the activation was -5.37%.
`COc1ccc(C(O)c2nc(-c3ccc(OC)nc3)cs2)cc1` (stereo not drawn) gave an activation of -2.19%.
For `CC(C)Cc1cc(C(=O)NCCc2ccccc2)no1`, the activation was 28.6%.
Work on `O=C(c1ccc(F)cc1)n1cc(C(=S)N2CCOCC2)c2ccccc21` yielded an activation of -0.566%.
With `Brc1ccc(C2CC(c3ccccc3)=Nc3ccccc3N2)cc1` (stereo not drawn) the activation was 63.6% (active).
In the case of `NC(=O)c1ccccc1N(Cc1ccccc1)S(=O)(=O)c1ccccc1`, the activation was 30% (active).
In the case of `COc1cccc(/C=C/c2ccc3ccccc3n2)c1OC(C)=O`, the activation was -2.71%.
`O=C(C(=O)N1CCC(CNC(=O)c2cccnc2Cl)CC1)c1cccs1` gave an activation of 2.94%.
In the case of `Cn1c(=NC(=O)C2CC2)sc2cc(F)cc(F)c21`, the activation was 7.6%.
`COc1ccc(C(=O)N2CCCCC2c2cc(C(=O)Nc3ccccc3)no2)cc1` (stereo not drawn) showed an activation of -2.86%.
In the case of `Cc1ccc(OC(=O)c2c(C)nn(-c3ccccc3)c2C)cc1`, the activation was 57.6% (active).
`COc1ccc(OCCC(=O)c2ccc(OC)cc2)cc1` showed an activation of -1.86%.
`CCOC(=O)[C@]12CCCC=C1N(CCC1=CCCCC1)C(=O)[C@H](CC(=O)NCCCOC)C2` showed an activation of -3.04%.
Work on `COc1ccc(-c2ccc(CN3C(C(C)C)C(=O)N(Cc4cn(CC5CCCCC5)nn4)CCS3(=O)=O)cc2)cn1` (stereo not drawn) yielded an activation of -0.388%.
For `Cc1ccccc1S(=O)(=O)N1[C@@H](c2cccc(Cl)c2)C(C(=O)OC(C)(C)C)=CC[C@H]1c1ccc(Cl)cc1`, the activation was -9.66%.
Compound `CC1=C(C(=O)N2CCOCC2)CC(CC(=O)NCC2CCCCC2)C(=O)N1Cc1ccc(F)cc1` (stereo not drawn) has an activation of -1.2%.
With `COc1ccc(C2/C(=C(/O)c3ccccc3)C(=O)C(=O)N2C)c(OC)c1` (stereo not drawn) the activation was 0.335%.
`CN(Cc1ccccc1)C(=O)c1cccc(C(=O)N(C)Cc2ccccc2)c1` showed an activation of 1.74%.
For `CN(C)C(=O)N1CCN(C(=O)[C@@H](Cc2ccccc2)NC(=O)[C@H]2O[C@@H](n3ccc(N)nc3=O)[C@H](O)[C@@H]2O)CC1`, the activation was -0.987%.
In the case of `CC(=O)Nc1ccc(C(=O)/C=C/c2ccc[nH]2)cc1`, the activation was 42.8% (active).
Compound `CN(C)c1ccc(CSc2ccccc2)cc1` has an activation of 2.13%.
With `Cc1cccc(-c2noc(-c3ccc(F)cc3)n2)c1` the activation was 51% (active).
For `O=C(N/N=C/c1cccc([N+](=O)[O-])c1)c1ccncc1`, the activation was -0.352%.
With `Cn1c(-c2ccc(C(=O)c3ccccc3)s2)nc2ccccc21` the activation was 44.9% (active).
Work on `Cc1ccc2nc(-c3ccc(NC(=O)c4cccnc4)cc3)oc2c1` yielded an activation of 4.47%.
In the case of `CCCCOCCCNC(=O)C[C@@H]1C[C@@]2(C(=O)OCC)CCCC=C2N(CCC2=CCCCC2)C1=O`, the activation was -4.42%.
In the case of `COc1cccc(CNC(=O)[C@H]2CCCN2C(=O)[C@H]2CCCN2C(=O)c2ccc(F)cc2)c1`, the activation was -3.18%.
With `Cc1ccc(C(=O)NNc2ncnc3ccccc23)cc1` the activation was 42.9% (active).
For `COc1ccccc1NC(=O)/C=C/C(=O)O`, the activation was 0.198%.
In the case of `COc1ccc(NC(=O)C2Cc3c(-c4cccc(NC(C)=O)c4)ccnc3O2)cc1OC` (stereo not drawn), the activation was -0.676%.
`COC(=O)c1sccc1NC(=S)Nc1ccc(C)cc1` showed an activation of 12.9%.
For `COCCNC(=O)c1ccc2nc(Cc3ccc(OC)c(OC)c3)oc2c1`, the activation was 1.55%.
For `Cc1ccc([C@H]2N[C@]3(CCCN(Cc4ccccc4)C3=O)[C@H]3C(=O)N(Cc4ccccc4)C(=O)[C@@H]23)cc1`, the activation was -1.11%.
For `O=C(NS(=O)(=O)c1cccs1)[C@H]1O[C@@H](n2ccc(=O)[nH]c2=O)[C@H](O)[C@@H]1O`, the activation was -2.42%.
Work on `COCc1[nH]nc2c1C(c1ccccc1)N(c1ccccc1)C2=O` (stereo not drawn) yielded an activation of -1.18%.
Work on `O=C(c1ccc(CS(=O)Cc2ccccc2Cl)o1)N1CCN(c2ccccc2)CC1` (stereo not drawn) yielded an activation of -4.44%.
For `CC(NC(=O)Nc1ccc2c(c1)OCO2)c1ccncc1` (stereo not drawn), the activation was 9.83%.
With `COc1cccc(-c2nc3cc(C)ccc3o2)c1` the activation was 40.6% (active).
`Cc1ccc2nc(-c3ccco3)c(Cc3cccc(Cl)c3)n2c1` gave an activation of -1.15%.
With `CCCn1c(N)c(C(=O)CSc2nnc3n2CCCCC3)c(=O)[nH]c1=O` the activation was 44.1% (active).
Work on `NC(c1ccccc1)c1csc(NC(=O)Nc2cccc(C(F)(F)F)c2)n1` (stereo not drawn) yielded an activation of -0.452%.
Work on `Cc1[nH]c2ccccc2c1/C=N\NC(=O)Cn1nnc(-c2ccccc2)n1` yielded an activation of -3.53%.
`O=C1N/C(=N\N=C\c2ccco2)SC1Cc1ccc(F)cc1` (stereo not drawn) gave an activation of 1.16%.
In the case of `Cc1ccnc(NC(=O)CCNS(=O)(=O)c2ccc(C)c(C)c2)c1`, the activation was 35.8% (active).
Work on `CC(C)CCNC(=O)c1[nH]c(C(F)(F)F)nc1-c1ccccc1` yielded an activation of -0.284%.
`Cc1ccc2c(N)c(C(=O)c3ccccc3)sc2n1` showed an activation of 22.1%.
`COc1cccc(-c2cnc3c(NC(C)=O)cc(-c4cc(F)ccc4OC)cn23)c1` gave an activation of -0.939%.
With `CO/N=C/CC(=O)c1ccc(OC)cc1` the activation was 61.5% (active).
With `O=C(NCCCn1ccnc1)c1cc(-c2ccccc2)on1` the activation was 113% (active).
Compound `Cc1cc(Br)cn2c(Cc3ccccc3C(F)(F)F)c(-c3ccc(C#N)cc3)nc12` has an activation of -2.44%.
`CCOc1cccc(/C=C/c2ccc3ccccc3n2)c1OC(C)=O` showed an activation of 7.85%.
With `Cc1ccc(CSc2nnc(-c3cnccn3)n2C)cc1` the activation was 2.04%.
With `c1cnc(N2CCN(c3ccc4ccccc4n3)CC2)nc1` the activation was 36.8% (active).
`CCOC(=O)[C@]12CCCC=C1N(CCC1=CCCCC1)C(=O)[C@H](CC(=O)NCCCCc1ccccc1)C2` showed an activation of -3.03%.
`CC(C)(C)C(c1nc2ccccc2[nH]1)n1c(Cc2csc3ccccc23)nc2ccccc21` (stereo not drawn) showed an activation of 15.7%.
For `COc1ccc(C2OC(CCc3ccccc3)Cc3[nH]c(=S)[nH]c(=O)c32)cc1` (stereo not drawn), the activation was -4.52%.
`O=C(NN=Cc1ccco1)C(=O)Nc1ccc(Cl)c([N+](=O)[O-])c1` gave an activation of -3.58%.
With `O=S(=O)(Nc1ccc2cn[nH]c2c1)c1ccccc1` the activation was -1.72%.
`CC(C)Nc1ncnc2c1ncn2[C@H]1CN(Cc2ccncc2)C[C@@H](CO)O1` gave an activation of -2.99%.
With `O=C(CSc1ccc([N+](=O)[O-])cn1)Nc1ccc(N2CCOCC2)cc1` the activation was 34.8% (active).
Compound `O=C(Nc1ccc(Cl)cc1)C1Cc2c(-c3ccc4c(c3)OCO4)ccnc2O1` (stereo not drawn) has an activation of -2.4%.
Work on `COCc1cc(=O)[nH]c(-c2ccc(C(F)(F)F)cc2)n1` yielded an activation of -1.39%.
For `O=C(Nc1ccc2c(c1)OCCO2)C1CCCN(c2ncccn2)C1` (stereo not drawn), the activation was 45.5% (active).
With `N#Cc1cccc(C(=O)NCC2CCN(C(=O)C(=O)c3cc4ccccc4o3)CC2)c1` the activation was -4.03%.
`Cc1cccc(CNC(=O)c2sc(=O)n(Cc3ccccc3C)c2C)c1` showed an activation of -2.16%.
`Brc1ccc(COCCc2cn(Cc3ccccc3)c3ccccc23)cc1` showed an activation of 11.3%.
In the case of `Nc1nc2c(ncn2[C@@H]2O[C@H](C(=O)N[C@@H](Cc3ccccc3)C(=O)NCc3ccccc3)[C@@H](O)[C@H]2O)c(=O)[nH]1`, the activation was 1.27%.
With `CCn1nc(C(=O)OCC(=O)N2c3ccccc3CC2C)c2ccccc2c1=O` (stereo not drawn) the activation was -0.818%.
`Cc1ccc(Cl)cc1NC(=O)c1ccccn1` gave an activation of -3.27%.
With `Cc1ccn(-c2cccc(-n3ccc(C)n3)n2)n1` the activation was 57.6% (active).
For `CC(=O)Nc1ccc(C=CC(=O)c2ccc([N+](=O)[O-])cc2)cc1`, the activation was -6.15%.
`CC1(C(=O)Nc2cccnc2)Cc2c(-c3ccccc3)ccnc2O1` (stereo not drawn) showed an activation of -1.45%.
Work on `Nc1ccn([C@@H]2O[C@H](C(=O)N[C@H]3CCCCNC3=O)[C@@H](O)[C@H]2O)c(=O)n1` yielded an activation of -3.4%.
`CCCN1C(=O)c2[nH]nc(-c3ccccc3)c2C1c1ccccc1` (stereo not drawn) showed an activation of 0.123%.
In the case of `O=C(CSc1nc2ccccc2[nH]1)c1cccs1`, the activation was 58.5% (active).
`C=CCN=C1NC(c2ccccc2)C(C(=O)OC)=C(C)N1Cc1ccc(C(F)(F)F)cc1` (stereo not drawn) gave an activation of -8.4%.
With `COc1cccc(C(=O)Nc2ccc(N3CCN(C(=O)c4ccco4)CC3)cc2)c1` the activation was -1.7%.
Compound `COc1cccc(-c2cnc3c(NC(C)=O)cc(-c4cccc(NC(C)=O)c4)cn23)c1` has an activation of -2.59%.
`O=C(CSC(=S)N1CCOCC1)c1ccccc1` gave an activation of 9.4%.
For `CC(C)C[C@H](NC(=O)C1CCC(CNC(=O)[C@@H]2CCCN2C(=O)OC(C)(C)C)CC1)C(=O)O` (stereo partly drawn), the activation was 1.33%.
`CCOC(=O)c1ccc(-c2ccc3ncnc(N(C)Cc4sccc4C)c3c2)o1` gave an activation of 7.57%.
For `Oc1c(CN2CCCC2)cc(COCc2ccccc2)c2cccnc12`, the activation was 2.52%.
For `Cc1cc(OC(=O)NCCc2ccc(F)cc2)ccc1F`, the activation was 2.45%.
